What all share (settings): mRNA level, 48 h; actives raise or lower the signal
Read-out in assay [1]: Cytochrome P450 7A1 (Homo sapiens) (UniProt P22680)
Nature of the assay: LTEA_HepaRG_CYP7A1: Life Technologies and Expression Analysis (LTEA) Assay for Cytochrome P450 7A1 (CYP7A1) using HepaRG (AID 2283496). The method, boiled down: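 HepaRG cells plated 48 h, then switched to serum-free induction medium and exposed in duplicate for 48 h to 8-point half-log series from 100 uM in 0.5% DMSO. CYP7A1 mRNA by qRT-PCR (TaqMan), normalized to ACTB/GAPDH/POLR2A; bidirectional fit versus DMSO.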

Read-out in assay [2]: Glutathione S-Transferase (GSTA2), GSTA2 (gene 2939)
Nature of the assay: LTEA_HepaRG_GSTA2: Life Technologies and Expression Analysis (LTEA) Assay for Glutathione S-Transferase (GSTA2) using HepaRG (AID 2283497). In a few lines: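 Human HepaRG cells, plated 48 h, then exposed in serum-free induction medium for 48 h to eight half-log concentrations up to 100 uM in 0.5% DMSO, duplicate. GSTA2 mRNA by qRT-PCR, normalized to ACTB/GAPDH/POLR2A; bidirectional fit versus DMSO.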

Read-out in assay [3]: Glutamate-cysteine ligase catalytic (GCLC), GCLC (gene 2729)
Nature of the assay: LTEA_HepaRG_GCLC: Life Technologies and Expression Analysis (LTEA) Assay for Glutamate-cysteine ligase catalytic (GCLC) using HepaRG (AID 2283498). In a few lines:
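Differentiated human HepaRG cells, plated 48 h then switched to serum-free induction medium, were exposed in duplicate for 48 h to 8 half-log concentrations topping at 100 uM in 0.5% DMSO. GCLC mRNA was quantified by qRT-PCR against ACTB, GAPDH and POLR2A.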

Read-out in assay [4]: growth arrest and DNA damage 45 (GADD45G), GADD45G (gene 10912)
Briefly: LTEA_HepaRG_GADD45G: Life Technologies and Expression Analysis (LTEA) Assay for growth arrest and DNA damage 45 (GADD45G) using HepaRG (AID 2283499). The method, boiled down: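 Differentiated human HepaRG cells in serum-free induction medium were exposed for 48 h to 8 half-log concentrations up to 100 uM in 0.5% DMSO, in duplicate. GADD45G mRNA was measured by TaqMan qRT-PCR, normalised to ACTB, GAPDH and POLR2A, and fitted bidirectionally against DMSO.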

Read-out in assay [5]: Glutamate-cysteine ligase regulatory (GCLM), GCLM (gene 2730)
Briefly: LTEA_HepaRG_GCLM: Life Technologies and Expression Analysis (LTEA) Assay for Glutamate-cysteine ligase regulatory (GCLM) using HepaRG (AID 2283500). In a few lines:
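Differentiated HepaRG cells exposed 48 h in serum-free induction medium to eight half-log concentrations up to 100 uM (0.5% DMSO). GCLM mRNA by TaqMan qRT-PCR, normalized to ACTB, GAPDH and POLR2A; bidirectional fit versus DMSO.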

Read-out in assay [6]: Glutathione S-transferase M3 (GSTM3), GSTM3 (gene 2947)
Nature of the assay: LTEA_HepaRG_GSTM3: Life Technologies and Expression Analysis (LTEA) Assay for Glutathione S-transferase M3 (GSTM3) using HepaRG (AID 2283501). The method, boiled down: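 Differentiated HepaRG cells in serum-free induction medium were exposed in duplicate for 48 h to 8 half-log concentrations up to 100 uM in 0.5% DMSO. GSTM3 mRNA was measured by TaqMan qRT-PCR, normalized to ACTB/GAPDH/POLR2A, and fitted bidirectionally versus DMSO.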

Read-out in assay [7]: Heat shock 70 kDa protein 1 (HSPA1A), gene 3303
Nature of the assay: LTEA_HepaRG_HSPA1A: Life Technologies and Expression Analysis (LTEA) Assay for Heat shock 70 kDa protein 1 (HSPA1A) using HepaRG (AID 2283502). The method, boiled down:
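Human HepaRG cells in serum-free induction medium were exposed in duplicate for 48 h to 8 half-log concentrations, highest 100 uM, in 0.5% DMSO. HSPA1A mRNA read by TaqMan qRT-PCR, normalized to ACTB, GAPDH, POLR2A, fitted bidirectionally against DMSO.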

Read-out in assay [8]: Hypoxia-inducible factor 1-alpha (Homo sapiens) (UniProt Q16665)
Briefly: LTEA_HepaRG_HIF1A: Life Technologies and Expression Analysis (LTEA) Assay for Hypoxia-inducible factor 1 (HIF1A) Trancription factor using HepaRG (AID 2283503). The method, boiled down: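 Differentiated HepaRG cells in serum-free induction medium exposed 48 h, in duplicate, to 8-point half-log series from 100 uM in 0.5% DMSO. HIF1A mRNA measured by TaqMan qRT-PCR, normalized to ACTB/GAPDH/POLR2A, fitted bidirectionally versus DMSO.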

Read-out in assay [9]: 3-Hydroxy-3-Methylglutaryl-CoA Synthase 2 (HMGCS2), HMGCS2 (gene 3158)
Nature of the assay: LTEA_HepaRG_HMGCS2: Life Technologies and Expression Analysis (LTEA) Assay for 3-Hydroxy-3-Methylglutaryl-CoA Synthase 2 (HMGCS2) using HepaRG (AID 2283504). In a few lines: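 Differentiated human HepaRG cells were exposed in duplicate for 48 h in serum-free induction medium to eight concentrations (top 100 uM, half-log steps, 0.5% DMSO). HMGCS2 mRNA was quantified by TaqMan qRT-PCR, normalised to ACTB, GAPDH and POLR2A, then fitted bidirectionally against DMSO.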

Read-out in the next assay: HGF (gene 3082)
Nature of the assay: LTEA_HepaRG_HGF: Life Technologies and Expression Analysis (LTEA) Assay for Hepatocyte Growth Facto (HGF) using HepaRG (AID 2283505). The method, boiled down:
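Differentiated human HepaRG cells in serum-free induction medium were exposed in duplicate for 48 h to eight concentrations (top 100 uM, half-log steps, 0.5% DMSO). HGF mRNA was quantified by qRT-PCR, normalized to ACTB, GAPDH and POLR2A.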

Read-out in assay [10]: Insulin Like Growth Factor 1 (IGF1), IGF1 (gene 3479)
Briefly: LTEA_HepaRG_IGF1: Life Technologies and Expression Analysis (LTEA) Assay for Insulin Like Growth Factor 1 (IGF1) using HepaRG (AID 2283506). In a few lines:
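Differentiated HepaRG cells in serum-free induction medium, exposed 48 h in duplicate to 8 half-log concentrations up to 100 uM in 0.5% DMSO. IGF1 mRNA by Fluidigm qRT-PCR, normalised to ACTB, GAPDH and POLR2A.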

Read-out in assay [11]: Intercellular Adhesion Molecule 1 (ICAM1), ICAM1 (gene 3383)
Briefly: LTEA_HepaRG_ICAM1: Life Technologies and Expression Analysis (LTEA) Assay for Intercellular Adhesion Molecule 1 (ICAM1) using HepaRG (AID 2283507). The method, boiled down:
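Differentiated HepaRG cells in serum-free induction medium were exposed in duplicate for 48 h to eight half-log concentrations up to 100 uM in 0.5% DMSO. Transcript levels were measured by qRT-PCR normalized to ACTB, GAPDH and POLR2A; bidirectional fits relative to DMSO.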

Read-out in assay [12]: Insulin-like growth factor-binding protein 1 (IGFBP1), IGFBP1 (gene 3484)
Nature of the assay: LTEA_HepaRG_IGFBP1: Life Technologies and Expression Analysis (LTEA) Assay for Insulin-like growth factor-binding protein 1 (IGFBP1) using HepaRG (AID 2283508). In a few lines: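 Differentiated human HepaRG cells in serum-free induction medium were exposed in duplicate for 48 h to eight concentrations, top 100 uM with half-log dilutions, in 0.5% DMSO. Transcript levels came from qRT-PCR normalised to ACTB, GAPDH and POLR2A, fitted bidirectionally against DMSO.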

Read-out in assay [13]: Interleukin 6 (IL6), IL6 (gene 3569)
Nature of the assay: LTEA_HepaRG_IL6: Life Technologies and Expression Analysis (LTEA) Assay for Interleukin 6 (IL6) using HepaRG (AID 2283509). In a few lines:
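Differentiated human HepaRG cells, plated 48 h then switched to serum-free induction medium, were exposed in duplicate for 48 h to eight half-log concentrations up to 100 uM in 0.5% DMSO. IL6 mRNA measured by qRT-PCR, normalized to ACTB/GAPDH/POLR2A.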

Read-out in assay [14]: Interleukin 6 Receptor (IL6R), IL6R (gene 3570)
Nature of the assay: LTEA_HepaRG_IL6R: Life Technologies and Expression Analysis (LTEA) Assay for Interleukin 6 Receptor (IL6R) using HepaRG (AID 2283510). The method, boiled down: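 Differentiated HepaRG cells, plated 48 h, then exposed in duplicate for 48 h in serum-free induction medium to 8 half-log concentrations (top 100 uM, 0.5% DMSO). IL6R mRNA measured by TaqMan qRT-PCR, normalized to ACTB/GAPDH/POLR2A; bidirectional fit vs DMSO.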

Read-out in assay [15]: Potassium channel subfamily K member 1 (KCNK1), KCNK1 (gene 3775)
Briefly: LTEA_HepaRG_KCNK1: Life Technologies and Expression Analysis (LTEA) Assay for Potassium channel subfamily K member 1 (KCNK1) using HepaRG (AID 2283511). In a few lines:
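Differentiated human HepaRG cells in serum-free induction medium were exposed in duplicate for 48 h to 8 half-log concentrations up to 100 uM in 0.5% DMSO. KCNK1 mRNA was measured by TaqMan qRT-PCR, normalized to ACTB, GAPDH and POLR2A, and fitted bidirectionally versus DMSO.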

Read-out in assay [16]: Keratin 19 (KRT19), KRT19 (gene 3880)
Nature of the assay: LTEA_HepaRG_KRT19: Life Technologies and Expression Analysis (LTEA) Assay for Keratin 19 (KRT19) using HepaRG (AID 2283512). The method, boiled down:
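Differentiated human HepaRG cells, plated 48 h, were exposed in duplicate for 48 h in serum-free induction medium to eight half-log concentrations up to 100 uM in 0.5% DMSO. KRT19 mRNA was quantified by qRT-PCR, normalized to ACTB, GAPDH and POLR2A, and fitted bidirectionally versus DMSO.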

Read-out in assay [17]: JUN Transcription Factor, JUN (gene 3725)
Nature of the assay: LTEA_HepaRG_JUN: Life Technologies and Expression Analysis (LTEA) Assay for JUN Transcription Factor using HepaRG (AID 2283513). In a few lines:
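HepaRG cells, 48 h post-plating, exposed 48 h in serum-free induction medium to 8-point half-log series (top 100 uM, 0.5% DMSO), duplicate; mRNA by qRT-PCR (TaqMan, Fluidigm), normalized to ACTB/GAPDH/POLR2A; bidirectional fit vs DMSO.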

Read-out in assay [18]: Lipase C (LIPC), LIPC (gene 3990)
Briefly: LTEA_HepaRG_LIPC: Life Technologies and Expression Analysis (LTEA) Assay for Lipase C (LIPC) using HepaRG (AID 2283514). The method, boiled down: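 Differentiated human HepaRG cells in serum-free induction medium were exposed in duplicate for 48 h to eight concentrations (top 100 uM, half-log steps, 0.5% DMSO). LIPC mRNA was quantified by TaqMan qRT-PCR, normalized to ACTB, GAPDH and POLR2A, with bidirectional fitting versus DMSO.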

Read-out in assay [19]: Lipoprotein lipase (LPL), LPL (gene 4023)
Nature of the assay: LTEA_HepaRG_LPL: Life Technologies and Expression Analysis (LTEA) Assay for Lipoprotein lipase (LPL) using HepaRG (AID 2283515). The method, boiled down: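 Differentiated human HepaRG cells in serum-free induction medium were exposed in duplicate for 48 h to eight half-log concentrations (top 100 uM) in 0.5% DMSO. LPL mRNA was quantified by TaqMan qRT-PCR, normalized to ACTB, GAPDH and POLR2A.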

The structures appear in SMILES notation. The source made the active and inactive calls. How the source made its calls: active means hit-call score of the fitted dose curve at least 0.9, where 1 is the maximum; inactive means score below 0.9.

Sequence of Hypoxia-inducible factor 1-alpha (Homo sapiens) (Q16665 whole entry, looked up): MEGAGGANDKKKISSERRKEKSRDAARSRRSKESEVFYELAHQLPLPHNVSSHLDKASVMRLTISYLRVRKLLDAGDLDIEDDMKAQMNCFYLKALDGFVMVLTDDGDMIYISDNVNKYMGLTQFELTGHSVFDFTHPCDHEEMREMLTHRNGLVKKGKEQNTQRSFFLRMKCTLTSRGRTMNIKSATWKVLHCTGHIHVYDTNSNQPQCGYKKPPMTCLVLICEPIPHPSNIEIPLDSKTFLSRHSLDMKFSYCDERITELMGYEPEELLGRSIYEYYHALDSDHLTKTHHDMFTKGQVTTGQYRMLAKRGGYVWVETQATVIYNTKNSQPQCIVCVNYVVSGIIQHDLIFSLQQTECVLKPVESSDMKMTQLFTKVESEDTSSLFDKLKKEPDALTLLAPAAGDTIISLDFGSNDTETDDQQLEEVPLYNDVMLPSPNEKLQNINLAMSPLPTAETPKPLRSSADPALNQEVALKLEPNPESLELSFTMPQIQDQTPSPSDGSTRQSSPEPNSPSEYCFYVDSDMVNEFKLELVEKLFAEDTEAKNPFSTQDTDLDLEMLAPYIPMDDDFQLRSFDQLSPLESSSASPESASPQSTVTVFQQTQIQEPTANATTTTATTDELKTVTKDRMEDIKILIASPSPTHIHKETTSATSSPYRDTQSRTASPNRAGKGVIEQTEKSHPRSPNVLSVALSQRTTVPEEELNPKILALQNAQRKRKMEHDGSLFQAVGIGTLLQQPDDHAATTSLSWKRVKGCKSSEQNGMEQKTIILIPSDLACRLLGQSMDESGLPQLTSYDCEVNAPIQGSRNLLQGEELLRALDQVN

In the case of `CCOP(=O)(NC(C)C)Oc1ccc(SC)c(C)c1` (stereo unspecified), the AC50 (usually the concentration giving half of the maximal activity seen) in assay [1] was 3.62 µM (active); in assay [9] it was 18.8 µM (active); in assay [10], 50 µM (active). Also, the outcome in [2], in assay [3], in assay [4], in [5], in assay [6] and in assay [7] was inactive. The result (in [8]; with HGF (gene 3082); in assay [11]; in [12]; in assay [13]; in assay [14]) was inactive. Also, the compound was classed as inactive in assay [15], in [16], in [17], in assay [18] and in assay [19].
With `CCOP(=S)(OCC)SCCSCC`, the call in assay [1], in assay [2], in assay [3], in assay [4], in [5] and in assay [7] was inactive. The compound was called inactive (in assay [8]; in assay [9]; in the assay with HGF (gene 3082); in assay [11]; in [12]; in assay [13]). For the same compound, the outcome in assay [14], in assay [15], in [16], in [17], in assay [18] and in assay [19] was inactive.
For `C#CCC1=C(C)C(OC(=O)C2C(C=C(C)C)C2(C)C)CC1=O` (stereo unspecified), the call in [1], in [2], in assay [3], in [4], in [5] and in assay [7] was inactive. In addition, the result (in [8]; in assay [9]; with HGF (gene 3082); in assay [11]; in assay [12]; in assay [13]) was inactive. In addition, the compound was classed as inactive in [14], in [15], in assay [16], in [17] and in [19]. Also, the AC50 in assay [10] was 71 µM (active).
